# Laboratory results as given in the supplement of paper PMC10849652.
# Of roughly 7,900 targets only a part is listed; those with a hit were picked by preference. About 0.6% of all pairs of compound and target were hits. Unmarked numbers belong to inactive results.
# How the values were obtained:
# Test in all cases: log2 fold change, soluble protein after heating vs DMSO (PISA); higher = thermal stabilisation; K562 cells, 10 uM, 30 min; active = over 0.2 and 3.5 SD of the protein, either way, in both replicates (recomputed)
# erlotinib = compound: C#Cc1cccc(Nc2ncnc3cc(OCCOC)c(OCCOC)cc23)c1 [erlotinib]
# How it was run: (§1)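 Soluble protein was quantified by TMTpro 16plex LC-MS/MS after channel sums were equalised. It was obtained as the supernatant after 21,000xg for 90 min from pooled aliquots of K562 cells (2×10^6 cells/mL, 10 μM compound, 30 min) heated for 3 min across 48°C-58°C and extracted in PBS with 0.5% NP-40 at 4°C. Thermal stability values are relative to control samples and come from duplicates. They are given as log2 fold changes.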
# [1] = compound: C/C(=N\NC(=O)C1=CC(=CC=C1)S(=O)(=O)N2CCOCC2)/C3=C(C=CC(=C3)Cl)O
# How it was run: as §1
# [2] = compound: C1=CC(=C(C=C1Cl)C2=NC3=NC=CN=C3C(=N2)NC4=CC=NC=C4)F
# How it was run: as §1
# [3] = compound: C1=CC(=CC=C1C2=NC3=C(N2)C=C(C=C3)C(=O)N)OC4=CC=C(C=C4)Cl
# How it was run: as §1
# [4] = compound: C1=CC2=C(C=CC(=C2)/C=C\3/C(=O)NC(=NCC4=CC=CS4)S3)N=C1
# How it was run: as §1
# [5] = compound: C1=CC2=NC=CN=C2C=C1/C=C/3\C(=O)NC(=O)S3
# How it was run: as §1
# [6] = compound: C1=CC=C(C=C1)C2=NC(=C(N2)C3=CC=NC=C3)C4=CC(=C(C=C4)Cl)O
# How it was run: as §1
# [7] = compound: C1=CC=C2C(=C1)C3=NNC4=CC=CC(=C43)C2=O
# How it was run: as §1
# [8] = compound: C1CCN(C1)C(=O)NC2=CC=CC(=C2)NC3=NC=C(C(=N3)NCCC4=CN=CN4)Br
# How it was run: as §1
# [9] = compound: C1CN(CCC1(CC2=CC=C(C=C2)Cl)N)C3=NC=NC4=C3C=CN4
# How it was run: as §1
# Sequence of UniProt Q8IZ69 (Q8IZ69 whole entry, looked up): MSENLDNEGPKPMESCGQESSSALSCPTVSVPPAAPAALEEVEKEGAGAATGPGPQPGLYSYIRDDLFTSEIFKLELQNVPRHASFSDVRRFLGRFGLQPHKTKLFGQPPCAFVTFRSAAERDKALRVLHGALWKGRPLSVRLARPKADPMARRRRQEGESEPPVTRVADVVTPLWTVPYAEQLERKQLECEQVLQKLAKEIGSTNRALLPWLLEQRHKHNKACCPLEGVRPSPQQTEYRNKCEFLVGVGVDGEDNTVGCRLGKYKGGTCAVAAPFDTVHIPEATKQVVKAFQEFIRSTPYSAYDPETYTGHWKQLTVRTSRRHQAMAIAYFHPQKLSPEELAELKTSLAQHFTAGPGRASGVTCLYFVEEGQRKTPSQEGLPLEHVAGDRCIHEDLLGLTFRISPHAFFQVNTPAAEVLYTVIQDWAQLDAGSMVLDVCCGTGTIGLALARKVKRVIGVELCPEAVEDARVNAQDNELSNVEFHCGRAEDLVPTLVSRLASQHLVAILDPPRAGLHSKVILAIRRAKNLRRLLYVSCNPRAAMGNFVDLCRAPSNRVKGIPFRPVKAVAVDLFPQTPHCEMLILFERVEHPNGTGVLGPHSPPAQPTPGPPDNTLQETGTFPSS
# Sequence of UniProt P07951 (P07951 whole entry, looked up): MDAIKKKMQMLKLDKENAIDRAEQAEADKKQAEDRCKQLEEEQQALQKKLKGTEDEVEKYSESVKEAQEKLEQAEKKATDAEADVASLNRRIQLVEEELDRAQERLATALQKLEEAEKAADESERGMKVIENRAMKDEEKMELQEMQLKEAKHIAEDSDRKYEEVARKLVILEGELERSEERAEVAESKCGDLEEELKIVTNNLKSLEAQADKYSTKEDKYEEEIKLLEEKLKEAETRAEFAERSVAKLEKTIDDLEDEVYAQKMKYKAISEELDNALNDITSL
# Sequence of UniProt Q9UL33 (Q9UL33 whole entry, looked up): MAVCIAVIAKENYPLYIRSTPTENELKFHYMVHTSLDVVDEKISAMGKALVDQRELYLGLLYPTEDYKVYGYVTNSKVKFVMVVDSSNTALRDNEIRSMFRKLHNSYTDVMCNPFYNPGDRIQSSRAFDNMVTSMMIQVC
# Sequence of UniProt P98170 (P98170 whole entry, looked up): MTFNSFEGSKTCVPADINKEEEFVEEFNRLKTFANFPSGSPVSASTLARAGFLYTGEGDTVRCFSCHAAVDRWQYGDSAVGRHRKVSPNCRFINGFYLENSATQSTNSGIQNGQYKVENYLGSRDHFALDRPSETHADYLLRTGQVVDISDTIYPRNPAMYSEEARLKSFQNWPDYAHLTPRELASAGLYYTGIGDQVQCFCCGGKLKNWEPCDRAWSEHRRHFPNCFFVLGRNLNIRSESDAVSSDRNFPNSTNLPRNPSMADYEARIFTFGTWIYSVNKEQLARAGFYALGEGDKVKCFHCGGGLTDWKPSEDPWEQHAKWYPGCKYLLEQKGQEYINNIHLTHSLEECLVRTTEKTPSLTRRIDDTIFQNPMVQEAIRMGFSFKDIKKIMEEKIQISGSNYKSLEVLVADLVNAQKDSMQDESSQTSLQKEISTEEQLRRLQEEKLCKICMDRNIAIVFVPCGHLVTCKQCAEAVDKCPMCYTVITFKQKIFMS
# Sequence of UniProt Q9P0T7 (Q9P0T7 whole entry, looked up): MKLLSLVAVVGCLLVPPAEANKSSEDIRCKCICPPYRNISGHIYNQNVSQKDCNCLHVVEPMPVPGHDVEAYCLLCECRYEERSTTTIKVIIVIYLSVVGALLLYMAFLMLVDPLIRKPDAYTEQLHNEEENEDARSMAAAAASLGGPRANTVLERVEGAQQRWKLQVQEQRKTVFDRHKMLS
# Sequence of UniProt P54578 (P54578 whole entry, looked up): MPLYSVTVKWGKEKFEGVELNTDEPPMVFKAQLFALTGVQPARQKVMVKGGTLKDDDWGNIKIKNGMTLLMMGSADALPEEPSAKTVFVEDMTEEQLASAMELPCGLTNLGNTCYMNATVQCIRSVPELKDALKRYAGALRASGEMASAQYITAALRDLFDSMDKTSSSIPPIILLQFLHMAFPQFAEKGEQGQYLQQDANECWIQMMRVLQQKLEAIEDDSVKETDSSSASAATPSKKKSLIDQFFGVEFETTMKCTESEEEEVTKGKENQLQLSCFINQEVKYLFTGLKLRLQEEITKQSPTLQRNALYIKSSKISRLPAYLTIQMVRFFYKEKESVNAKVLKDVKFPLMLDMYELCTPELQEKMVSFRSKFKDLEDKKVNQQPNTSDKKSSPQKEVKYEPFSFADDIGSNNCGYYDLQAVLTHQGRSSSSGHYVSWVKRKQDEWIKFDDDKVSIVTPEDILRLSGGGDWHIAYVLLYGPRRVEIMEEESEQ
# Sequence of UniProt Q5U3C3 (Q5U3C3 whole entry, looked up): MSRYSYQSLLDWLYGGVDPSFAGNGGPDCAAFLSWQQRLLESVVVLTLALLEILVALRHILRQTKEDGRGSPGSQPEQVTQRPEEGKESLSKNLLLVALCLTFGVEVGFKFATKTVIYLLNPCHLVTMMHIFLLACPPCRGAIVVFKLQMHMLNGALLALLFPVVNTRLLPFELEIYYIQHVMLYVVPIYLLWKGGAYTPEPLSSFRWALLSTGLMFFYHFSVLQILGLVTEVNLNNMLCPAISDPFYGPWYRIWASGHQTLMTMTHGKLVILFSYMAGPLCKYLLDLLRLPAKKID
# Sequence of UniProt Q5VZI3 (Q5VZI3 whole entry, looked up): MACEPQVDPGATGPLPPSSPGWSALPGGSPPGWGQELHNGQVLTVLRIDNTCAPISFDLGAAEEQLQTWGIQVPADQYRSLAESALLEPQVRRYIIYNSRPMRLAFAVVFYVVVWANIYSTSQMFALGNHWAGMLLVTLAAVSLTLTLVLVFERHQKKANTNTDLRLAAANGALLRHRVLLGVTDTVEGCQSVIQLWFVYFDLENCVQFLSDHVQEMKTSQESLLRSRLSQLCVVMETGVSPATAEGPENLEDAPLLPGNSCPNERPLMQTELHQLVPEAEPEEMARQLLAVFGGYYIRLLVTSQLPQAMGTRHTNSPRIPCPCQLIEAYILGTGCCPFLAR
# Sequence of UniProt Q7Z3J2 (Q7Z3J2 whole entry, looked up): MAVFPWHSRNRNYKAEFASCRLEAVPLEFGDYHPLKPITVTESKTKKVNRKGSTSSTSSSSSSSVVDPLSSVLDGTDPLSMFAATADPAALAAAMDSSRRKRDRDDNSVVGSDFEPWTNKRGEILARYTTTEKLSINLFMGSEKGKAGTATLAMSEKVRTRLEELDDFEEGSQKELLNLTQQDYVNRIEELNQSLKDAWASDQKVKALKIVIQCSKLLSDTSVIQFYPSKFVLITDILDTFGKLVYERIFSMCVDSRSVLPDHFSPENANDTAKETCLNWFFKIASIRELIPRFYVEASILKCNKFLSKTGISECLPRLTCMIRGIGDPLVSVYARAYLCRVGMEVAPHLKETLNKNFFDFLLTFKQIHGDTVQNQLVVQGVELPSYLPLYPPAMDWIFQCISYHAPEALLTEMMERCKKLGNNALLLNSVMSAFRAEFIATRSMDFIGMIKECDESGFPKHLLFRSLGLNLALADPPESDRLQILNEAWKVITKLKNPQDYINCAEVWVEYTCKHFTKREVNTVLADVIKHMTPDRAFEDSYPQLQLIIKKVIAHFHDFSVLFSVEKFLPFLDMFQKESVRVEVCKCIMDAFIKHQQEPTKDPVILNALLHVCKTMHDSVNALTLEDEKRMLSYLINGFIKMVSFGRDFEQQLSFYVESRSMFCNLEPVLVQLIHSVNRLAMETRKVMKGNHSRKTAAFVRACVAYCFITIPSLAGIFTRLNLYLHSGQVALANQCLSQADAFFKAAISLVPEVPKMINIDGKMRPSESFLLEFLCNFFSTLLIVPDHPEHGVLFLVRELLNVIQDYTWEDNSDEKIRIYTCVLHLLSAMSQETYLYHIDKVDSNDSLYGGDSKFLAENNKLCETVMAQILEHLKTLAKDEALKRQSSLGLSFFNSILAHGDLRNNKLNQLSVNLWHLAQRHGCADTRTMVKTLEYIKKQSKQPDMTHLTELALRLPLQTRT
# Sequence of UniProt Q9NUM4 (Q9NUM4 whole entry, looked up): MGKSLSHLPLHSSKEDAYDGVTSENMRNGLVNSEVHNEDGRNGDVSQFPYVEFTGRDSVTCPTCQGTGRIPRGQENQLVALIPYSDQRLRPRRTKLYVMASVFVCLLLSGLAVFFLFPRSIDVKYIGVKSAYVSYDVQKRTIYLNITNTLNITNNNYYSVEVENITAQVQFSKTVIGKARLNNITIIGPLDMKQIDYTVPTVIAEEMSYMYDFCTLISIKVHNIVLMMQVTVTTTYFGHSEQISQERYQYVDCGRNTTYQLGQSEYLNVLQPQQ
# Sequence of UniProt Q9BTX3 (Q9BTX3 whole entry, looked up): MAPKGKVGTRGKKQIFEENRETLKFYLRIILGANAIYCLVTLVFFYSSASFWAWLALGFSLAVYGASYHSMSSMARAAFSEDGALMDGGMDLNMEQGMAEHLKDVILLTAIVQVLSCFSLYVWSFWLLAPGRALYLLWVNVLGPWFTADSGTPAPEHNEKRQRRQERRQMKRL
# Sequence of UniProt Q8N2K1 (Q8N2K1 whole entry, looked up): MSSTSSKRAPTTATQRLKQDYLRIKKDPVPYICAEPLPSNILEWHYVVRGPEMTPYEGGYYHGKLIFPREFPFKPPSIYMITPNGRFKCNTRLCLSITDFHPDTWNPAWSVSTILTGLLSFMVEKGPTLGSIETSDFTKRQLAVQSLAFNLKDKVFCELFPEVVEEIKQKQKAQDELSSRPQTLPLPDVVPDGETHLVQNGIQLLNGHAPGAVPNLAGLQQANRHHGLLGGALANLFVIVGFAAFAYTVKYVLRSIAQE
# Sequence of UniProt Q96HV5 (Q96HV5 whole entry, looked up): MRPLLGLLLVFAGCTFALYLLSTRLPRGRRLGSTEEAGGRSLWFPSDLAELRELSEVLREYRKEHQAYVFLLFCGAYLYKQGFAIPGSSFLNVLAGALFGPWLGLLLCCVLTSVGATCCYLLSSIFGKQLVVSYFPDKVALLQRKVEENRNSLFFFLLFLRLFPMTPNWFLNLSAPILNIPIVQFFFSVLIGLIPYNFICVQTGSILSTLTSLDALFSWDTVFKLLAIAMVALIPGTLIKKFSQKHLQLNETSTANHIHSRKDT
# Sequence of UniProt P61960 (P61960 whole entry, looked up): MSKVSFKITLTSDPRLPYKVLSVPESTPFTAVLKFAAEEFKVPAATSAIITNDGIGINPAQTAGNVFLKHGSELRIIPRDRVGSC
Target,log2 fold change (erlotinib),log2 fold change [1],log2 fold change [2],log2 fold change [3],log2 fold change [4],log2 fold change [5],log2 fold change [6],log2 fold change [7],log2 fold change [8],log2 fold change [9]
TRMT10A (UniProt Q8TBZ6),-0.01,0.044,0.004,0.031,0.037,0.02,-0.015,0.271 (active),0.038,-0.045
USP14 (UniProt P54578),-0.027,0.03,0.084,-0.014,-0.04,0,0.02,0.015,-0.016,-0.001
USO1 isoform 2 (UniProt O60763),-0.008,0.046,0.051,-0.028,-0.049,0.059,0.004,-0.028,0.033,-0.014
TMEM106B (UniProt Q9NUM4),0.007,0.028,-0.047,0.031,0.051,-0.002,,0.003,-0.064,0.15
TMEM164 (UniProt Q5U3C3),-0.103,0.178,0.041,0.002,0.129,0.078,,0.017,-0.042,0.021
UFM1 (UniProt P61960),0.026,0.072,0.093,0.064,-0.015,-0.002,0.12,0.172,-0.297,0.088
TMEM268 isoform 3 (UniProt Q5VZI3),-0.161,0.061,-0.166,0.054,0.024,-0.138,0.118,-0.21,0.13,0.045
TRAPPC2L (UniProt Q9UL33),0.193,0.062,-0.037,-0.273,-0.047,0.001,-0.096,-0.008,-0.083,-0.031
XIAP (UniProt P98170),0.166,0.062,0.1,-0.002,0.075,-0.018,,-0.002,-0.024,0.065
TMEM9 (UniProt Q9P0T7),0.014,0.008,0.254,-0.021,-0.034,-0.117,0.037,-0.004,-0.053,-0.025
TMEM104 (UniProt Q8NE00),0.08,-0.026,0.037,0.026,0.039,,0.013,-0.015,,
WASHC5 (UniProt Q12768),0.019,0.084,-0.061,-0.004,0.088,-0.058,0.04,0.018,0.002,0.002
TNPO2 (UniProt O14787),0.075,0.115,0.033,-0.064,0.077,0.017,0.018,-0.008,0.027,-0.008
TPM2 (UniProt P07951),-0.05,0.009,0.417,0.021,-0.146,0.025,0.102,0.02,-0.069,0.101
TP53BP1 isoform 2 (UniProt Q12888),-0.011,0.019,-0.017,-0.001,0.012,0.043,-0.024,-0.078,-0.057,-0.077
TRAPPC11 (UniProt Q7Z392),0.044,0.136,-0.027,0.017,0.105,0.059,0.027,0.062,-0.019,-0.001
TMEM41A (UniProt Q96HV5),0.013,0.046,-0.02,-0.014,0.024,0.037,-0.04,0.013,-0.069,0.033
VPS35L (UniProt Q7Z3J2),0.011,-0.004,-0.072,0.025,0.044,0.059,0.014,0.012,-0.047,0.071
TMEM208 (UniProt Q9BTX3),-0.021,0.032,0.101,0.046,0.13,0.011,-0.054,-0.098,-0.002,0.033
TRMT2A (UniProt Q8IZ69),0,0.069,-0.124,0.07,-0.016,-0.009,-0.026,-0.09,0.031,-0.011
TOM1L1 (UniProt O75674),0.019,-0.009,-0.003,0.044,-0.038,0.037,-0.023,-0.026,0.006,0.076
TMEM128 (UniProt Q5BJH2),-0.048,0,0.06,0.034,-0.437,0.067,-0.081,-0.238,-0.182,0.084
UHRF1BP1L (UniProt A0JNW5),-0.024,0.017,0.016,0.027,0.042,0.01,-0.009,0.025,-0.007,0.061
XRCC1 (UniProt P18887),0.036,-0.392,0.04,0.046,0.304,,-0.035,0.042,0.043,0.117
VDAC1 (UniProt P21796),-0.006,0,0.039,-0.003,-0.023,0.006,-0.004,0.005,0.006,0.067
TMEM219 (UniProt Q86XT9),-0.029,0.035,0.059,0.073,0.001,0.015,,0.006,0.042,0.016
UBE2J2 isoform 3 (UniProt Q8N2K1),-0.096,0.154,0.026,0.07,-0.057,0.126,,-0.039,-0.145,-0.015
TOMM20 (UniProt Q15388),0.073,-0.01,-0.013,0.004,0.012,0.018,0.049,-0.006,0.007,0.027
